# Data taken from the supplement of paper PMC10127200.
# Counter-ions that a name gives are not always drawn.
# Test system: A549
# Assay: Euclidean distance of Cell Painting phenotypic profile (signed KS, 77 features) to DMSO centroid (dimensionless distance); 5 or 10 uM (library dependent); higher = stronger phenotypic change vs DMSO (phenoactivity)
# Conditions: 48 h
# Method in brief: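 Stained cells were imaged confocally at 20X with 9 fields per well, after 48 h of exposure to library compounds at 10 or 5 uM (set by library; 0.1% DMSO final). The cells were five cancer lines and a healthy fibroblast line. From the images, Harmony extracted 77 features, each expressed as a signed Kolmogorov-Smirnov statistic relative to same-plate vehicle wells. Phenoactivity is measured as Euclidean distance to the median vehicle profile, using plate-position-corrected, correlation-weighted profiles averaged across replicates at the top dose.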
row,SMILES,Euclidean distance
1,CC(C)=CCOc1ccc(/C=C/C(=O)c2ccc(OCC=C(C)C)cc2OCC(=O)O)cc1 [Sofalcone],1.09
2,Cc1ccc(Nc2nccc(N(C)c3ccc4c(C)n(C)nc4c3)n2)cc1S(N)(=O)=O,2.34
3,NC12CC3CC(CC(C3)C1)C2 [Amantadine HCl],0.94
4,CC(C)NCC(O)COc1ccc(CCOCC2CC2)cc1 (configuration not stated) [Betaxolol],0.384
5,O=C1NS(=O)(=O)c2ccccc21 [Saccharin],0.449
6,Cc1cc(OCc2nnc(SC3CCCC3)n2-c2cccnc2)ccc1-c1ccc(S(C)(=O)=O)cc1,3.4
7,Cc1ccc(C(=O)N(CCCN)[C@@H](c2oc3cc(Cl)ccc3c(=O)c2Cc2ccccc2)C(C)C)cc1,3.16
8,COc1cc2ncc(-c3ccccc3)nc2cc1OC [Tyrphostin AG 1296],1.34
9,COc1c(C)c(C(=O)c2ccc(N)c(C(=O)O)c2)n2ccccc12,1.03
10,CC[C@@H](Nc1c(Nc2cccc(C(=O)N(C)C)c2O)c(=O)c1=O)c1ccc(C)o1,0.692
11,CN[C@H]1C(=O)N[C@@H]2Cc3ccc(cc3)Oc3cc4cc(c3O[C@@H]3O[C@H](C(=O)O)[C@@H](O)[C@H](O)[C@H]3NC(=O)CCCCCCCCC(C)C)Oc3ccc(cc3Cl)[C@@H](O)[C@@H]3NC(=O)[C@H](NC(=O)[C@@H]4NC(=O)[C@@H](NC2=O)c2cc(cc(O)c2Cl)Oc2cc1ccc2O)c1ccc(O)c(c1)-c1c(O[C@H]2O[C@H](CO)[C@@H](O)[C@H](O)[C@@H]2O)cc(O)cc1[C@@H](C(=O)NCCCN(C)C)NC3=O [Dalbavancin],0.819
12,CCCCNC(=O)NS(=O)(=O)c1ccc(C)cc1 [Tolbutamide],0.625
